# Assay outcomes from PubChem BioAssay.
# Rows were chosen to be rich in hits. Some 2.6% of all compounds tested hit in one or more screens of this group.
# Granule exo inh: lytic granule exocytosis inhibition; TALL-104 LAMP-1 surface exposure, flow cytometry; cells stimulated with thapsigargin and PMA; inhibition, % at 10 µM; 360,000 compounds, 0.66% hits;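 active = inhibition above about 55%, limit read from the data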
# ABHD5 PLIN5 PPI: inhibitors of human ABHD5-perilipin-5 interaction | Split G. princeps luciferase complementation, luminescence, 4 h | inhibition, % at 4 µM | 360,000 compounds, 0.78% hits | AID 602281;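 active = inhibition above the mean inhibition across every tested compound plus 3 SD, cut at about 22% in these data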;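 also: 0% = DMSO only wells and the 100% control is not disclosed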
# Rce1 inhib: inhibitors of yeast Ras-converting enzyme; yeast membranes, quenched prenylated peptide cleavage fluorescence; calls only; 290,000 compounds, 0.27% hits; AID 2563;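 active = fall in fluorescence gain of 50% or more versus controls, with final raw signal at or below 3038400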;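 also: plate controls were neutral control wells for no effect and wells lacking membranes for full effect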
# Target sequence (Q03530 whole entry, looked up): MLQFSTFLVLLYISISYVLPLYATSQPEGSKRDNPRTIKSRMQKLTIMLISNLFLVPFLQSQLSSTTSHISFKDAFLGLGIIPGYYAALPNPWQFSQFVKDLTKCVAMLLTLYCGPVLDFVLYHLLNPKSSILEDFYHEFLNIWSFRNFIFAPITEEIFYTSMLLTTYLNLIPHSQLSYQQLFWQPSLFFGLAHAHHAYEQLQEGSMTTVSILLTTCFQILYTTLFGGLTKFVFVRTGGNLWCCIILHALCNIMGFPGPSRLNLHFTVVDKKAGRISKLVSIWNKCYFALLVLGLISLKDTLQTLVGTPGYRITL
# PfM18AAP inh-1: blocks P. falciparum M18 aspartyl aminopeptidase | recombinant PfM18AAP, H-Glu-NHMec fluorogenic cleavage | inhibition, % at 7.35 µM | 290,000 compounds, 1.2% hits | AID 1822;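 active = inhibition above the campaign mean inhibition over all tested compounds plus 3 SD, cut at about 28% in these data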;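 also: 0% = plate median of test compound wells and 100% = 2 mM ZnCl2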
# Platelet DG rel: platelet dense granule release activity. AID 1663. inhibition, %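 (compounds screened at 7.5 µM in platelet-rich plasma)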. human platelet-rich plasma, SFLLRN dense granule ATP release, luminescence. 300,000 compounds, 0.22% hits;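 active = mean replicate score, as percent of positive control, at or above 50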
# PfM18AAP inh-2: PfM18AAP inhibition, confirmation. shares compounds with PfM18AAP inh-1. recombinant PfM18AAP, H-Glu-NHMec fluorogenic cleavage. inhibition, % at 7.35 µM. 2,400 compounds, 28% hits. AID 2170;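 active = mean inhibition over replicate wells above the hit cutoff set for the earlier primary screen, cut at about 29% in these data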;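 also: 0% = median of test compound wells and 100% = 2 mM ZnCl2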
# CTSL1 confirm: counter-screen for PFM18AAP inhibitors: confirmation of human cathepsin L inhibitors; shares compounds with PfM18AAP inh-1; purified cathepsin L1, Z-Leu-Arg-MCA fluorescence; inhibition, % at 5.96 µM; 2,400 tested, under 10 active; AID 2178;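 active = average inhibition across replicates above the hit cutoff set in the earlier primary screen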;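 also: 0% = median of test compound wells and 100% = Z-Phe-Ala-diazomethylketone 1 µM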
# Target sequence (P07711 whole entry, looked up): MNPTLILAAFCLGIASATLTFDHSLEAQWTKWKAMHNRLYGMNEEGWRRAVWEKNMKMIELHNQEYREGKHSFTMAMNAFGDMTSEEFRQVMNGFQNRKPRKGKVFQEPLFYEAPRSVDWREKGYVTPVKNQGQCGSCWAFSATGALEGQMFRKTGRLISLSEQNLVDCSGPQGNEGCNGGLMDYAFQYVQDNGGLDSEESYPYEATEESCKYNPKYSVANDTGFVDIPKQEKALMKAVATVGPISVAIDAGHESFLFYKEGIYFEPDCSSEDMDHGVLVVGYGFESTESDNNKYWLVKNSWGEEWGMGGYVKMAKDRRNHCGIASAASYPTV
# ABHD5-PLIN5 conf: confirmation of human ABHD5-PLIN5 interaction inhibitors; biochemical ABHD5-PLIN5 interaction, luminescence; inhibition, % at 4 µM; shares compounds with ABHD5 PLIN5 PPI; 2,200 compounds, 67% hits; in the data active = inhibition above about 23%;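 also: 0% = DMSO vehicle wells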
# HNF4 split-luc: HNF4 split-luciferase signal hit, counter-screen. AID 651674. shares compounds with ABHD5 PLIN5 PPI. HNF4 dimerization, luminescence, biochemical. inhibition, % at 4 µM. 2,200 compounds, 77% hits;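 active = mean inhibition across replicate wells exceeding the computed hit threshold, cut at about 13% in these data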;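 also: light from luciferase halves that rejoin when HNF4 fusion proteins dimerize; 0% = DMSO only wells and the 100% control is not given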
# Active calls of the source: *; i = inactive; . = no result given.
SMILES,Granule exo inh,ABHD5 PLIN5 PPI,Rce1 inhib,PfM18AAP inh-1,Platelet DG rel,PfM18AAP inh-2,CTSL1 confirm,others
CCN(CC)c1ccc(N=Cc2c(O)n(Cc3ccco3)c(=O)[nH]c2=O)cc1,9.5,-9.3,i,42.2*,.,-52.1,-0.4,
O=C1NC(=O)C(=Cc2coc3ccc(O)cc3c2=O)C(=O)N1,-2.4,15.8,i,38.6*,9.2,18.6,-0.7,
CC(C)(C)c1ccc(O)c(N=Cc2c(O)ccc3ccccc23)c1,29.0,2.2,i,88.9*,-3.9,44.7*,3.0,
COc1ccc(OC)c(-n2c(O)c(C=Nc3c(C)n(C)n(-c4ccccc4)c3=O)c(=O)[nH]c2=S)c1,-1.1,-0.1,i,-7.3,1.7,.,.,
CCOC(=O)C1=C(C)OC(N)=C(C(=O)OCC)C12C(=O)Nc1ccc(Br)cc12 (stereo not drawn),-1.2,2.9,i,-5.0,2.0,.,.,
CCc1cc(=O)oc2cc(OCC(=O)N3C[C@H]4C[C@@H](C3)c3cccc(=O)n3C4)c(Cl)cc12,1.5,0.0,i,-7.2,0.4,.,.,
COc1ccc(-n2c(O)c(C(C)=NCCN3CCNCC3)c(=O)[nH]c2=O)cc1,1.5,4.9,i,-0.4,1.5,.,.,
O=c1c2ccccc2[se]n1-c1ccccc1,82.3*,80.6*,i,93.6*,-4.3,96.5*,-1.9,ABHD5-PLIN5 conf=88.3*;HNF4 split-luc=109.7*
CCCC(C)C(=O)NC1CCSC1=O (stereo not drawn),1.4,-0.2,i,0.5,-2.9,.,.,
CN1C(=O)N(C)C(=O)C2(Cc3cc(N)ccc3N3CCN(c4ccccc4F)CC32)C1=O (stereo not drawn),.,.,.,19.3,10.6,.,.,
CCOc1cc2c(cc1OCC)-n1cccc1C(c1c(O)cccc1OC)NC2 (stereo not drawn),-10.6,1.2,i,-1.7,-18.5,.,.,
C[C@@H]1O[C@@H](O[C@H]2C[C@@H](O)[C@]3(CO)[C@@H]4C(CC[C@]3(O)C2)[C@@]2(O)CC[C@H](C3COC(=O)C3)[C@@]2(C)C[C@H]4O)[C@H](O)[C@H](O)[C@H]1O (stereo partly drawn),0.7,3.1,.,.,.,.,.,
Cn1cc(/C=C2\C(=O)NC(=O)N(c3ccccc3)C2=O)c2ccccc21,-4.0,28.8*,i,35.2*,-0.8,38.6*,1.1,ABHD5-PLIN5 conf=13.7;HNF4 split-luc=15.2*
Cc1cc(/C=C2/C(=O)NC(=O)N(c3ccccc3)C2=O)c(C)n1-c1ccc(F)cc1,7.2,5.8,i,4.8,0.6,.,.,
CCN(CC)c1ccc(/C=N/c2sc3c(c2C#N)C2CCN3CC2)c(O)c1,-3.5,-5.9,.,32.0*,.,-37.0,-0.3,
COc1ccc(OC)c(-n2c(O)c(/C=C3\C=Nc4ccccc43)c(=O)[nH]c2=O)c1,2.1,21.6,i,23.9,3.4,.,.,
COc1cc2c(cc1/C=C/[N+](=O)[O-])OCO2,20.4,65.9*,i,38.4*,4.1,17.2,0.6,ABHD5-PLIN5 conf=96.2*;HNF4 split-luc=101.2*
O=C1C2CCN(CC2)C1Cc1ccc(OCCOc2ccccc2)cc1 (stereo not drawn),-1.2,-2.1,i,6.9,-0.5,.,.,
O=C1NC(=O)N(Cc2ccco2)C(=O)/C1=C/C=C/c1ccco1,8.9,46.0*,i,35.2*,0.9,-3.6,-1.8,ABHD5-PLIN5 conf=98.4*;HNF4 split-luc=79.6*
O=C1NC(=O)C(=Cc2ccc(-c3ccc(Cl)cc3)o2)C(=O)N1,-11.0,13.3,i,32.9*,0.0,18.7,-4.0,
COc1ccccc1-n1c(O)c(/C=C2\C=Nc3ccccc32)c(=O)[nH]c1=O,-19.7,28.6*,i,40.2*,2.0,42.8*,-8.7,ABHD5-PLIN5 conf=23.9*;HNF4 split-luc=28.3*
O=C1NC(=O)C(=Cc2cn(CCOc3ccc4c(c3)OCO4)c3ccccc23)C(=O)N1,1.4,-12.5,i,27.8,14.1,.,.,
CN(C)C1C(=O)C(C(N)=O)=C(O)C2(O)C(=O)C3=C(O)c4c(O)cccc4C(C)(O)C3C(O)C12 (stereo not drawn),22.8,6.6,i,55.6*,1.0,-21.3,0.8,
C=CCn1cc(C=C2C(=O)NC(=O)NC2=O)c2ccccc21,-5.6,15.5,i,53.8*,-3.3,33.5*,-5.1,
COc1cc(/C=C2\C(=O)NC(=O)N(c3ccccc3)C2=O)cc(OC)c1O,0.2,34.2*,i,35.6*,-5.9,-38.7,5.7,ABHD5-PLIN5 conf=16.5;HNF4 split-luc=22.0*
SMILES,Granule exo inh,ABHD5 PLIN5 PPI,Rce1 inhib,PfM18AAP inh-1,Platelet DG rel,PfM18AAP inh-2,CTSL1 confirm,others
CN1C(=O)C(Cc2ccc3c(c2)OCO3)C(=O)N(C)C1=O,.,.,i,34.2*,-0.6,0.3,-3.4,
O=c1[nH]c(=O)n(Cc2ccco2)c(O)c1C=NCCCn1ccnc1,1.7,4.7,i,9.8,-4.0,.,.,
Cc1ccc(N2C(=O)NC(=O)/C(=C\c3cc(C)n(-c4cc(C(=O)O)cc(C(=O)O)c4)c3C)C2=O)cc1,-3.7,7.7,i,18.8,-3.8,.,.,
CN1C(=O)C(=Cc2coc3ccccc3c2=O)C(=O)N(C)C1=O,0.1,12.2,i,-3.5,-5.6,.,.,
Cn1cccc1/C=C1\C(=O)NC(=O)N(Cc2ccco2)C1=O,-1.5,3.8,i,15.1,-5.6,.,.,
CCN1CCN(c2ccc([N+](=O)[O-])cc2C=C2C(=O)NC(=O)NC2=O)CC1,0.9,17.7,i,4.5,-14.8,.,.,
O=C1NC(=O)C(=Cc2ccc(-c3ccc(F)cc3O)o2)C(=O)N1,10.9,25.3*,i,50.7*,-7.1,58.3*,0.3,ABHD5-PLIN5 conf=72.9*;HNF4 split-luc=85.6*
Cc1c(N)c(C)c([N+](=O)[O-])c(C)c1[N+](=O)[O-],-3.5,4.5,i,4.2,-4.9,.,.,
N#Cc1c(/N=C/c2c(O)n(Cc3ccco3)c(=O)[nH]c2=O)sc2c1CCCC2,7.4,-1.9,i,37.1*,0.6,-43.2,-4.4,
CN1CCN2c3ccc(N)cc3CC3(C(=O)NC(=O)NC3=O)C2C1 (stereo not drawn),-3.0,-11.3,i,43.7*,-13.5,-44.6,1.9,
O=C1NC(=O)C(=Cc2ccc(Sc3ccccc3)o2)C(=O)N1,98.1*,23.4*,i,9.9,20.8,.,.,ABHD5-PLIN5 conf=95.7*;HNF4 split-luc=103.0*
CCN(CC)C(=O)Cn1cc(/C=C2\C(=O)NC(=O)N(c3ccccc3F)C2=O)c2ccccc21,27.7,22.8*,i,34.8*,-4.6,-6.9,-4.9,
Cc1ccsc1C(=O)C1CCCN(Cc2cn(C)nc2C)C1 (stereo not drawn),-0.1,3.7,i,1.4,3.7,.,.,
O=C1NC(=O)C(=Cc2ccco2)C(=O)N1,23.1,-16.4,.,.,.,.,.,
CCc1ccc(N2C(=O)NC(=O)/C(=C\c3cc(C)n(-c4cc(C(=O)O)cc(C(=O)O)c4)c3C)C2=O)cc1,10.0,-2.8,i,32.2*,-2.6,-21.8,-1.3,
